Source: PubChem (National Center for Advancing Translational Sciences (NCATS))
An excerpt weighted towards active compounds, which were near 0.44% of everything screened.
EPAC1 agonist – EPAC1 (human) agonism | O95398 | EPAC1 agonist qHTS, biochemical assay; response scale: 100% = response to 6.5 mM cAMP | Potency, µM (doses to about 154 µM), for inactives: at the highest dose activation, hits mostly activators | 360,000 compounds, 0.073% hits | AID 720707; also: nearly all actives have a fitted effect of over 60% in size
Target sequence (O95398 whole entry, looked up): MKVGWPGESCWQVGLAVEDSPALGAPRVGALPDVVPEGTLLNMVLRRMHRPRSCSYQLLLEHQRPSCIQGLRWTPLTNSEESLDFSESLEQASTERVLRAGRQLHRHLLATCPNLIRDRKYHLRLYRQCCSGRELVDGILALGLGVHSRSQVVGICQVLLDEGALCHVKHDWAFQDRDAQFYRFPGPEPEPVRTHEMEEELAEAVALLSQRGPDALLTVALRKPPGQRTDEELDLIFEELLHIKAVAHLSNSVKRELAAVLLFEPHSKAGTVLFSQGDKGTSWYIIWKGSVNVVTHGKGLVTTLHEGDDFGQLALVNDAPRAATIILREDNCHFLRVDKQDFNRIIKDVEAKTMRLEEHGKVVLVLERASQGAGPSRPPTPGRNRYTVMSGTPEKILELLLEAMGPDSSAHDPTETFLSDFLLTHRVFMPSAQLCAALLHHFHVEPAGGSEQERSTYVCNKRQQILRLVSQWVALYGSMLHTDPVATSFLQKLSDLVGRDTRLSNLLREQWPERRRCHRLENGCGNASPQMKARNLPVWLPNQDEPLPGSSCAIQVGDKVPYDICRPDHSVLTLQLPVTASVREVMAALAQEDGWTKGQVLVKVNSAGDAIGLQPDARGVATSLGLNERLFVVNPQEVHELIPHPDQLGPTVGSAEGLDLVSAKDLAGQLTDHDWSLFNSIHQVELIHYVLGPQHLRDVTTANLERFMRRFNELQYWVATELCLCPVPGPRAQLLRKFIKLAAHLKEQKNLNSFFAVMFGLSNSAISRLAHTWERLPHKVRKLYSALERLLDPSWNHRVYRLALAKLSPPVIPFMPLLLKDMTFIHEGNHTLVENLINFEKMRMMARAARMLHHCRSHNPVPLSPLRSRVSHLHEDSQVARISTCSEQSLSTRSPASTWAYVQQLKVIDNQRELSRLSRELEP
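Read-out is the fluorescence drop as BODIPY-GDP leaves Rap1B (480 nm excitation, 540 nm emission), recorded every 5 minutes over 30 minutes. Reactions held 100 nM EPAC1, 250 nM Rap1B–BODIPY-GDP and 50 uM GDP, with 6.5 mM cAMP setting full activation.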
EPAC2 antag – EPAC2 (human) antagonism; Q8WZA2; EPAC2 GEF exchange of Rap1B-BODIPY-GDP, fluorescence; Potency, µM (titrated, usually from 114 µM), for the others: top-dose activity, negative = inhibition, usual class: inhibitors; 360,000 compounds, 0.18% hits; also: % is scaled to controls: 0 for no effect and ±100 for the full control effect; nearly all actives have a fitted effect of over 45% in size
USP1 inh – blocks the human USP1/UAF1 deubiquitinase complex; recombinant USP1/UAF1, Ub-Rhodamine cleavage fluorescence; Potency, µM (highest dose often 57.1 µM), for the others: at the top dose activity change, negative = inhibition, hits mostly inhibitors; 390,000 compounds, 0.23% hits; AID 743255; also: % is scaled to controls: 0 for no effect and ±100 for the full control effect; nearly all actives have a fitted effect of over 60% in size
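In this screen, compounds sit with the deubiquitinase complex (1nM) for 15 min at room temperature before Ub-Rho is added at 150nM final. Fluorescence rise is then followed for 6 reads every 60 seconds.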
EPAC2 agonist – activates human EPAC2 exchange factor; Potency, µM (series often up to 154 µM), for inactives: top-dose activation, hits mostly activators; 360,000 compounds, 0.079% hits; Q8WZA2; EPAC2 activation, biochemical qHTS; response scale: 100% = 6.5 mM cAMP response; also: nearly all actives have a fitted effect of over 50% in size
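Each well held 100 nM EPAC2, 250 nM RAP1B-BODIPY-GDP and 50 uM GDP. Fluorescence, read at 5-min intervals to 30 min, was referenced to a 6.5 mM cAMP positive control.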
EPAC1 antag – blocks human EPAC1 exchange factor; EPAC1 GEF assay, Rap1b-BODIPY-GDP exchange fluorescence; AID 720709; 360,000 compounds, 0.14% hits; Potency, µM (series often up to 115 µM), for the others: top-dose activity change, negative = inhibition, usual class: inhibitors;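 also: plate controls were vehicle for no effect and positive control for full effect; nearly all actives have a fitted effect of over 50% in size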
USP2a block – inhibitors of human ubiquitin-specific protease USP2a | O75604 | USP2 core, Ub-CHOP2 coupled fluorogenic reporter, 485/531 | Potency, µM (titrated, usually from 38.3 µM), without a hit: top-dose activity change, negative = inhibition, usual class: inhibitors | 330,000 compounds, 0.01% hits | AID 463254;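 also: plate controls were DMSO wells for no effect and full inhibition by NEM control for full effect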
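Deubiquitinase activity read as fluorescence (485/531 nm) after Ub-CHOP2 cleavage activates the enterokinase reporter on its substrate; USP2 core 10nM, Ub-CHOP2 and substrate 25nM each, 30min compound preincubation then 60min RT; data normalized to NEM, curves fitted.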
The depositor's hits bear a star; u = inconclusive; x = no result shown. Calls follow the shape of the dose curve; as a rule, active = well fitted curve in the direction sought with a large enough effect; inconclusive = small, poorly fitted or top-dose-only effect, or another doubt; inactive = no such curve, though single readings can be large; an effect the other way counts as inactive or inconclusive. Potency is read from the fitted curve at half-maximal effect.

SMILES | EPAC1 agonist | EPAC2 antag | USP1 inh | EPAC2 agonist | EPAC1 antag | USP2a block
COc1ccccc1/C=C1\SC(=S)N(NS(=O)(=O)c2ccc(C)cc2)C1=O | -4% | u | -25% | 8% | 79µM* | 0%
CCOc1cccc(C(=O)Nc2ccc3oc(Cc4ccc(Cl)cc4)nc3c2)c1 | 6% | -2% | -29% | 7.9µM* | -11% | -2%
O=C(N/N=C/c1ccc(Cl)cc1Cl)c1ccncc1 | 16% | -5% | -21% | 4% | -24% | 2%
COCCCNC(=O)CSc1nc(-c2cccc(F)c2)[nH]c1-c1ccccc1 | x | x | -12% | x | x | x
CCOc1ccccc1NC(=O)C1CCN(c2nc(-c3ccc(OC)cc3)no2)CC1 | 112µM* | 2% | -20% | 0% | 61% | -1%
O=C1S/C(=C/c2ccc(N3CCOCC3)o2)C(=O)N1Cc1c(F)cccc1Cl | -7% | 30% | u | 18% | 10% | 4%
O=C(/C=C/c1ccco1)Nc1ccc(Cl)c(-c2nc3cc(Cl)ccc3o2)c1 | x | x | -21% | x | x | x
CC(c1ccccc1)N1C(=O)c2cccnc2C1=O (stereo not given) | -2% | 0% | -18% | 13% | 3% | 2%
CCc1ccc(S(=O)(=O)/N=C2\C=C(Nc3ccc(C(=O)O)cc3)C(=O)c3ccccc32)cc1 | 4% | -15% | 18µM* | -6% | -22% | -7%
Cc1[nH]c(=O)[nH]c(=O)c1C1N2CC3(C(C)C)CN1CC(C(C)C)(C2)C3=O (stereo not given) | x | x | -14% | x | x | x
Cc1ccc(S(=O)(=O)N2[C@@H](c3ccc(C(C)(C)C)cc3)C(C(=O)O)=CC[C@H]2c2cccs2)cc1 | -4% | 32µM* | -12% | -9% | -16% | -4%
COc1cc(/C=N/NC(=O)C(Cc2c[nH]c3ccccc23)NC(=O)OCc2ccccc2)cc([N+](=O)[O-])c1O (stereo not given) | -6% | -16% | u | -14% | 79µM* | -6%
COc1ccc(/C=C2\N=C(SC)N(c3ccccc3OC)C2=O)cc1 | -2% | 18µM* | -25% | 15% | 6% | -1%
Cc1ccc(NC(=O)CN2C(=O)COc3ccc(S(=O)(=O)N4CCCCC4)cc32)cc1N(C)C | x | x | -7% | x | x | x
Cn1cnc(S(=O)(=O)N2CCC(C(=O)NCc3ccccc3Cl)CC2)c1 | x | x | -16% | x | x | x
CCOC(=O)COc1ccc(Br)cc1/C=C/c1[nH]c(=O)[nH]c(=O)c1[N+](=O)[O-] | -5% | -5% | -17% | 2% | 32µM* | 5%
Cc1nc(N2CCOCC2)c2c3c(sc2n1)CCC3 | -7% | -14% | -7% | 2% | 3% | 2%
Cc1[nH]n(-c2ncc(-c3ccc(Cl)cc3)s2)c(=O)c1C(c1ccc(Cl)cc1)C(C#N)C#N (stereo not given) | 0% | -15% | -13% | 1% | 40µM* | -5%
CC(C)O/C(=N/S(=O)(=O)c1ccc(Cl)cc1)c1ccccc1 | 2% | 50µM* | -24% | 14% | 5% | x
COc1cc(OC)c2c(O)c3c(c(-c4c5c(c(O)c6c(OC)cc(OC)cc46)CO[C@@H](C)[C@H]5O)c2c1)[C@H](O)[C@H](C)OC3 | -33% | 10% | u | -21% | 35µM* | 2%
O=C(Nc1cccc(-c2nc3cc(Cl)ccc3o2)c1)c1ccc(F)cc1 | x | x | -6% | x | x | x
Cc1c(Cl)cccc1NS(=O)(=O)c1ccc2c(c1)C1C=CCC1C(c1ccc(C(=O)O)cc1)N2 (stereo not given) | -7% | -17% | u | -4% | 56µM* | -2%
CN1CCN(CCCN2c3ccccc3Sc3ccc(Cl)cc32)CC1 | -9% | 13µM* | -15% | 1% | -28% | 0%
CC(C)C(=O)NC(c1ccccc1)c1cc([N+](=O)[O-])c2cccnc2c1O (stereo not given) | 18% | -12% | -13% | 15% | 56µM* | 4%
CCc1ccc(-n2cccc2/C=C2/C(=N)N3C(=NC2=O)SN=C3S(C)(=O)=O)cc1 | -4% | -27% | u | -15% | 79µM* | 0%
SMILES | EPAC1 agonist | EPAC2 antag | USP1 inh | EPAC2 agonist | EPAC1 antag | USP2a block
Cc1nc(N2CCOCC2)c2c(C(=O)N3CCN(c4cc(Cl)ccc4C)CC3)c(C)oc2n1 | x | x | -22% | x | x | x
CCCCCC/C(C)=C1/SC(=S)NC1=O | -3% | -22% | -14% | 4% | -29% | 1%
COc1cc2c3nnc(-c4ccc(F)cc4)c-3cn(Cc3cccc(F)c3)c2cc1OC | -4% | -18% | u | 29% | u | 10%
O=C1CCN2C=Nc3cccc4ccc1c2c34 | 63µM* | 284% | 28µM* | 89µM* | 297% | u
COc1cccc(N=C2NC(=O)/C(=C/c3cc([N+](=O)[O-])ccc3O)S2)c1 | 6% | u | 0% | 5% | -12% | 2%
O=C1NC(=S)SC1=Cc1ccccc1Br | 1% | 40µM* | -23% | 5% | 32µM* | x
CC(=O)C1=C(c2ccc(C)cc2)N(C(C)=O)n2c(nnc2-c2ccccc2)S1 | x | x | -9% | x | x | x
COc1cc2c(cc1OC)C(c1ccc(F)cc1)N(c1cccc(C#N)c1)C(=O)C2 (stereo not given) | x | x | -15% | x | x | x
COc1cc(/C=N/NS(=O)(=O)c2ccc(C)c([N+](=O)[O-])c2)cc([N+](=O)[O-])c1O | -1% | 3% | -18% | 6% | -8% | -2%
O=C(NCc1cc(C(F)(F)F)ccc1Cl)c1cccc2c1C(=O)c1ccc(N3CCOCC3)cc1S2(=O)=O | -3% | 6% | -2% | -9% | u | 2%
O=C(NCc1ccc(OC(F)(F)F)cc1)c1cccc2c1C(=O)c1ccc(N3CCCC3)cc1S2(=O)=O | 8% | 79µM* | 17% | 100µM* | -9% | -2%
O=C(O)Cc1ccc(C(=O)c2ccc(Cl)cc2Cl)s1 | -7% | 35µM* | -11% | -1% | -20% | 0%
CC(C)Cc1csc(NC(=O)c2ccccc2Cl)c1C(=O)O | 12% | 8% | -7% | 6% | 9% | -1%
Cc1ccccc1C(=O)Nc1ccc(S(=O)(=O)N2CCC(c3nc4ccccc4s3)CC2)cc1 | x | x | -13% | x | x | x
COc1ccc(C2=CC3=C(Br)C(=O)C(C)(O)C(=O)C3=CO2)cc1 (stereo not given) | 1% | u | 35µM* | 7% | -15% | 4%
O=C1/C(=C/c2cccs2)CCC/C1=C\c1cccs1 | 16% | -3% | -7% | 7% | -8% | 0%
Cc1ccc(S(=O)(=O)N2[C@@H](c3ccccc3F)C(C(=O)O)=CC[C@H]2c2ccc(C(C)C)cc2)cc1 | 2% | -7% | -27% | -3% | -28% | -15%
CCOc1ccc(S(=O)(=O)Nc2cc(SCC(=O)O)c(O)c3ccccc23)cc1 | 28% | -4% | 25µM* | 11% | 89µM* | -1%
CS(=O)(=O)c1ccc2nc(NC(=O)C3CCCO3)sc2c1 (stereo not given) | 5% | 4% | -5% | -3% | 3% | 0%
Cc1ccc(S(=O)(=O)N2[C@@H](c3ccc(Cl)c(Cl)c3)C(C(=O)O)=C[C@H]2CC2CCCC2)cc1 | -15% | u | u | -3% | 50µM* | -4%
